# Data taken from PubChem BioAssay AID1347076 (National Center for Advancing Translational Sciences (NCATS), 2019).
# In all, about 400,000 compounds went through this assay and about 13,000 (3.2%) were called active. Not shown: some 18% with an inconclusive outcome. Calls come from the whole dose curve; as a rule, active = well fitted cell-killing curve with a large enough effect; inconclusive = small, poorly fitted or top-dose-only effect, or effect the other way; inactive = flat fitted curve, though single readings scatter. This excerpt belongs to a sample that is enriched for actives.
# Assay: qHTS assay for MDR1-selective chemotherapeutics: Primary screen using the drug-selected MDR subline cells KB-V1; note: nearly all actives have a fitted effect of over 60% in size
# Conditions: KB-V1 MDR cells viability, CellTiter-Glo, 72 h; series mostly up to 46.1 µM; activity change, negative = cytotoxicity: at the top concentration
# Text: A prime difficulty in effectively treating cancer is the development of cellular resistance to multiple structurally unrelated anticancer drugs, a phenomenon known as multidrug resistance (MDR). […] Numerous strategies to overcome P-gp-mediated MDR have been explored, including the design of drugs that evade recognition and efflux, and development of inhibitors to block efflux and restore drug accumulation. […] An alternative approach is to exploit resistance by identifying drugs that target MDR cells over the non-resistant parental cells from which they were selected. […] The development of MDR1-selective agents represents a new strategy for resolving multidrug resistance, as it remains a long-standing clinical challenge for cancer chemotherapy.
# Our goal is to identify compounds that selectively kill P-gp-expressing MDR cells. We will identify MDR1-selective compounds by comparing toxicity of compounds in the screening library against parental, drug-naive (KB-3-1) adenocarcinoma cells as well as their drug-selected MDR sub-line (KB-V1). The differential toxicity of compounds against these two cell lines will be used to identify MDR1-selective compounds, whose cytotoxicity is potentiated, rather than diminished, by P-gp expression. This assay will be utilized to conduct a quantitative high-throughput screen (qHTS) in collaboration with the NIH Chemical Genomics Center to identify selective agents, and probe hits arising from the screen will be validated using secondary assays and characterized through a well-established follow-up research program. This screen was run against the entire NCGC library collection of about 400,000 compounds.
# NIH Molecular Libraries Probe Production Network [MLPCN]
# NIH Chemical Genomics Center [NCGC]
# PI: Michael Gottesman, National Cancer Institute, NIH
# Briefly, 5 microL of media containing either KB-V1 cells (columns 1-2, 4-48) are dispensed into Greiner white, treated solid-bottom 1536-well assay plates (media-only control is added to column 3). Compounds are then transferred via Kalypsys pin tool equipped with 1536-pin array (10 nL slotted pins, V&P Scientific, San Diego, CA). Following addition of compound, the plates are incubated at 37 degrees C for 72 hours. CellTiter-Glo (2.5 µL/well) is then added, and the plates are read in a ViewLux reader (Perkin-Elmer, clear luminescence filter, 1 second exposure, 1x binning) following a 10 minute incubation. All cells are dispensed in DMEM phenol-red free media containing 10% FBS.
# Library plates were screened starting from the lowest and proceeding to the highest concentration. Vehicle-only plates, with DMSO being pin-transferred to columns 5-48, will be inserted uniformly at the beginning and the end of each library in order to monitor and record any shifts in the background, which can be affected by reagent dispensers or loss in enzyme activity over time. Screening data will be corrected, normalized, and concentration-effect relationships will be derived by using publicly-available NCGC, NCATS curve fitting algorithms (http://ncgc.nih.gov/pub/openhts).
# % is set by controls: 0 for no effect and ±100 for the full control effect; potency is the fitted concentration of half-maximal effect.
SMILES,"activity change, negative = cytotoxicity",Potency
CCCNC(=O)c1cc(C2CCCCN2C(=O)OC)on1 (stereo unspecified),6.18% (inactive),
COc1ccc(NC(=O)CN(C)C(=O)c2cc(C3CC3)nn2-c2ccccc2)cc1,-6.56% (inactive),
NS(=O)(=O)c1ccc(CCNC(=O)CCCCCn2c(=O)[nH]c3ccccc3c2=O)cc1,22.6% (inactive),
O=C(CSc1ccc(-c2ccc(F)cc2)nn1)Nc1ccc2c(c1)OCCO2,-21% (inactive),
Cc1ccc(N(CC(=O)NCC(C)c2ccccc2)S(=O)(=O)N(C)C)cc1 (stereo unspecified),3.58% (inactive),
Cc1ccc(S(=O)(=O)N2CCN(S(=O)(=O)N3CCOCC3)CC2)cc1,6.91% (inactive),
Cc1cc(Cl)ccc1OCCCC(=O)Nc1cccc(-n2cnnn2)c1,-0.681% (inactive),
COc1ccc(OC)c(NC(=O)CN(C)CCOc2ccc(Br)cc2)c1,-8.21% (inactive),
C=CCNc1ncnc2ccc(Br)cc12,,20.6 µM (active)
CC1(C(=O)NS(=O)(=O)c2ccccc2)CCN1C(=O)Cc1ccc(-c2ccccc2)cc1 (stereo unspecified),2.72% (inactive),
Cn1cnc(S(=O)(=O)N2C[C@@H](O)COC[C@@H]3O[C@H](CC(=O)NC4CCC4)CC[C@H]32)c1,0.239% (inactive),
CCOC(=O)c1ccc(NC(=O)Cn2cnc3cc(C)c(C)cc32)cc1,10.5% (inactive),
COc1ccc(Cl)cc1C(=O)Nc1ccc(N(C)C(C)=O)cc1,,16.4 µM (active)
CC(C)c1nc2ccc(C(=O)O)cc2[nH]1,-8.64% (inactive),
COc1ccc(-n2c(=O)c3ccccc3n(Cc3ccccc3Cl)c2=O)cc1,29.4% (inactive),
O=C(Nc1ccc(Cl)c(C(F)(F)F)c1)C1Cc2c(-c3ccccc3Oc3ccccc3)ccnc2O1 (stereo unspecified),3.66% (inactive),
CCc1nc2c(OCCOc3ccc(F)cc3)cccn2c1N(C)C(=O)c1ccccc1F,-15.3% (inactive),
NC(Cc1ccc(F)cc1)c1csc(Nc2nncc3ccccc23)n1 (stereo unspecified),2.75% (inactive),
Cc1ccc(CN(C)CC(=O)Nc2cccc([N+](=O)[O-])c2)o1,0% (inactive),
CC(C)NC(=O)C1(C)CCCCN1Cc1cccc(C(F)(F)F)c1 (stereo unspecified),-13.8% (inactive),
CCOC(=O)c1c(NC(=O)CSc2nnc(Cc3csc(N)n3)n2C)sc(C)c1C,4.84% (inactive),
CC1=NCCN1S(=O)(=O)c1cccc([N+](=O)[O-])c1,20.1% (inactive),
CN1CCN(C(=O)c2ccc(-c3cc4nc(NCc5cccnc5)n(C)c(=O)c4s3)cc2)CC1,-13.5% (inactive),
COc1ccc(NC(=O)N2CCCC(c3nc(-c4ccc(F)cc4)no3)C2)cc1 (stereo unspecified),-24.7% (inactive),

SMILES,"activity change, negative = cytotoxicity",Potency
Cc1ccc(N(Cc2ccc(C(=O)Nc3ccccc3C(=O)NCc3ccco3)cc2)S(C)(=O)=O)cc1C,,2.06 µM (active)
CCOc1ccccc1NC(=O)C1CCCN(C(=O)Nc2ccccc2)C1 (stereo unspecified),-19.8% (inactive),
Cn1c(=O)[nH]c(=O)c2c1nc(CN(Cc1ccccc1)Cc1ccccc1)n2CCN1CCOCC1,,6.51 µM (active)
CN1CCN(c2ccc([N+](=O)[O-])c(Sc3nc4ccccc4[nH]3)c2)CC1,,14.6 µM (active)
COc1cccc(OC)c1C(=O)Nc1sc2c(c1C(N)=O)CCCC2,-18.8% (inactive),
CCSc1ccccc1C(=O)NCc1ccc(OC)cc1,,20.6 µM (active)
CC1CN(C(=O)c2cccc(NS(=O)(=O)c3ccc(Br)cc3)c2)CC(C)O1 (stereo unspecified),-24.9% (inactive),
COc1ccc(-n2nnnc2-c2nc3ccccc3s2)cc1,-7.27% (inactive),
CCc1nc2c(OCCC3CCCCC3)cccn2c1N(C)C(=O)c1ccco1,0.295% (inactive),
Cc1ccc([C@H]2N[C@]3(CCCN(Cc4ccccc4)C3=O)[C@H]3C(=O)N(Cc4ccccc4)C(=O)[C@@H]23)cc1,0% (inactive),
COc1ccc(OC)c(C(=O)c2coc3ccc(OC)cc23)c1,-6.37% (inactive),
O=C(Nc1cccc2ccccc12)NC1CC1,11.2% (inactive),
Cc1ccc(C)c(N2CCN(C(=O)CN3C(=O)COc4ccc(S(=O)(=O)N5CCCCCC5)cc43)CC2)c1,-1.22% (inactive),
COc1ccccc1C(=O)NC(CCSC)C(=O)N1CCN(C(C)=O)CC1 (stereo unspecified),1.56% (inactive),
COc1cccc(CNC(=O)c2ccc3c(Cl)c4c(nc3c2)CCCC4)c1,-11.6% (inactive),
O=C(COC(=O)c1ccccc1Br)Nc1nnc(-c2ccccc2)o1,-26.5% (inactive),
CN(C)c1nc(N)nc(CSc2ccccn2)n1,-15% (inactive),
Cc1cc2cc3c(N)[nH]nc3nc2cc1C,,7.31 µM (active)
C=CCn1c(SCCOc2ccc(OC)cc2)nnc1C(NC(=O)c1ccc(OC)cc1)C(C)C (stereo unspecified),,11.6 µM (active)
COc1cccc(CNC(=O)CN2C(=O)NC(Cc3ccccc3)(c3ccccc3)C2=O)c1 (stereo unspecified),-1.58% (inactive),
COc1cc2nc(C#Cc3nc4cc(OC)c(OC)cc4[nH]3)[nH]c2cc1OC,4.7% (inactive),
CCOc1ccc(CN(Cc2ccco2)S(=O)(=O)c2ccc(-n3cnnn3)c(OC)c2)cc1,0% (inactive),
CC(=O)N1c2ccc(S(=O)(=O)N3CCCC(C(=O)Nc4cccc(Cl)c4)C3)cc2CC1C (stereo unspecified),-8.22% (inactive),
CCOc1ccc(NC(=O)C2CCN(S(=O)(=O)c3cc(-c4noc(C)n4)ccc3C)CC2)cc1,-3.59% (inactive),

SMILES,"activity change, negative = cytotoxicity",Potency
S=C(NCc1ccc(Cl)cc1)NC12CC3CC(CC(C3)C1)C2,,16.4 µM (active)
CC(=O)N1C[C@@H](CO)[C@@H](N(C)C(=O)c2ccco2)C[C@H]1c1ccccc1,12.2% (inactive),
COc1cc(C=NC2CCCCC2)ccc1O,5.52% (inactive),
COc1ccc(OC)c(Cc2nnc(CCC(=O)NC3CCCC3)o2)c1,-5.46% (inactive),
Cc1ccc(NC(=O)N2CCC(C(=O)NCc3ccc(F)cc3)CC2)cc1,,18.4 µM (active)
CC(=O)c1ccc(OCC(=O)N(C)C2CCS(=O)(=O)C2)cc1 (stereo unspecified),7.87% (inactive),
CC1(C(=O)Nc2cccc3c2CCCC3)CCN1C(=O)CCc1ccc(Cl)cc1Cl (stereo unspecified),-8.74% (inactive),
CC(=O)Nc1cc(-c2ccc(N3CCN(C)CC3)cc2)cn2c(-c3cccc(C(=O)N(C)C)c3)cnc12,6.38% (inactive),
CC1(C)Cc2c(C#N)c(SCc3nc4ccccc4[nH]3)nc(N3CCOCC3)c2CO1,,9.2 µM (active)
COc1ccccc1NC(=O)C(CC(=O)O)Cc1cc(C)cc(C)c1 (stereo unspecified),22.5% (inactive),
Cc1csc(SCC(=O)Nc2ccc(C)c(S(=O)(=O)N(C)C)c2)n1,-23.4% (inactive),
CCN1CCN(c2ccc(/C=C/c3ccnc4ccccc34)cc2)CC1,0% (inactive),
CCOC(=O)Cn1c(SC)nc2sc3c(c2c1=O)CC(C)(C)OC3,0% (inactive),
CN(CC(=O)NCC(c1ccccc1)N1CCCC1)S(=O)(=O)c1ccc(Cl)cc1 (stereo unspecified),,20.6 µM (active)
O=C(CCc1ccccc1)NCc1ccc2c(c1)CCN2C(=O)c1ccccc1,17.5% (inactive),
O=C(NNC1=NCCC1)c1cccc(S(=O)(=O)N2CCCCC2)c1,0.111% (inactive),
COc1cc(OC)cc(C(=O)NC(C(=O)N2CCC2)C(C)C)c1 (stereo unspecified),-1.52% (inactive),
O=C(Cn1nnc(-c2ccccc2)n1)NC(=O)NC1CCCC1,-1.79% (inactive),
Cc1ccc(Sc2ccc(NC(=O)c3ccc(F)cc3)cc2C#N)cc1,0% (inactive),
CCOc1cc(/C=N/O)ccc1OCc1ccccc1F,0.0138% (inactive),
O=C(COc1ccccc1F)NNC(=O)c1ccc(N2CCCCC2)c([N+](=O)[O-])c1,,16.4 µM (active)
CC1CCc2c(sc3nc4n(c(=O)c23)CCS4)C1 (stereo unspecified),-10.8% (inactive),
CSc1ncnc2c1ncn2CCCNCc1cccs1,-11.8% (inactive),
Fc1ccccc1COc1ccccc1CNCc1ccncc1,,6.51 µM (active)

SMILES,"activity change, negative = cytotoxicity",Potency
CN(C)c1nc(Nc2ccc(Cl)c(Cl)c2)nc(N(C)C)n1,-2.76% (inactive),
Cc1ccc(-c2nc(=N)sn2Cc2ccccc2)cc1,-15.3% (inactive),
COC(=O)c1cc2occc2n1Cc1nc(-c2ccc(C)cc2)oc1C,-14.7% (inactive),
CCNC(=O)C1(C)CCCN(Cc2noc(-c3ccccc3OC)n2)C1 (stereo unspecified),-12.7% (inactive),
O=C(NCc1ccc(F)cc1)c1cc(C2CCCCN2C(=O)c2ccccn2)on1 (stereo unspecified),5.02% (inactive),
COc1ccc(C(=O)C(C)OC(=O)c2cccc(S(=O)(=O)Nc3c(C)n(C)n(-c4ccccc4)c3=O)c2)cc1 (stereo unspecified),0% (inactive),
CCC(C)N(c1ccc(/C=C/c2ccnc3ccccc23)cc1)C(C)CC (stereo unspecified),-1.86% (inactive),
CC(=O)NC(c1ccccc1)c1nc(-c2ccccc2C)cs1 (stereo unspecified),5.09% (inactive),
CCC1(C(=O)c2ccccc2)C(c2cccc([N+](=O)[O-])c2)C1(C(=O)OC)C(=O)OC (stereo unspecified),,23.1 µM (active)
O=C(NCc1cccc(C(F)(F)F)c1)c1ccc2sc(COCCO)nc2c1,2.2% (inactive),
C=CCNC(=O)CSc1nc2scc(-c3ccco3)c2c(=O)n1CC=C,-16.8% (inactive),
CS(=O)(=O)N(CC(=O)NCc1ccco1)c1ccc2c(c1)OCO2,-9.81% (inactive),
O=C(NC1CCCCCCC1)c1cccs1,1.97% (inactive),
CC(=O)c1ccc(NC(=O)CSc2nc(-c3ccccc3F)nc3c2c(=O)n(C)c(=O)n3C)cc1,27.3% (inactive),
CC(NCC(=O)Nc1ccccc1C(=O)NC1CC1)c1ccccc1Cl (stereo unspecified),,18.4 µM (active)
COc1ccc(Cl)cc1NC(=O)CN(C)C(=O)c1cn(-c2ccccc2)nc1-c1cccs1,-11% (inactive),
Cc1onc(-c2ccc(F)cc2F)c1C(=O)Nc1cccc(C(F)(F)F)c1,-23.5% (inactive),
COc1cc2c(cc1OC)C(C(=O)NCc1ccco1)C1c3ccccc3CCN1C2=O (stereo unspecified),,14.6 µM (active)
CCn1c(CNC(=O)c2ccc(OC)c(OC)c2)nnc1SCC(=O)Nc1ccccc1,-12.5% (inactive),
COc1ccc(/C=C2\SC(=S)N(CCC(=O)N3CCOCC3)C2=O)cc1OC,12.8% (inactive),
CC(=O)Cn1cnc2c(cnn2-c2ccccc2)c1=O,2.75% (inactive),
COc1ccc(-c2c(C)c3ccc(O)c(CN4CCN(C)CC4)c3oc2=O)cc1OC,1.72% (inactive),
CC(=O)C[C@@H]1OC[C@H](C)N1S(=O)(=O)c1ccc(C)cc1,-6.62% (inactive),
CCOC(=O)N1CCN(C(c2cccnc2)c2ccc3cccnc3c2O)CC1 (stereo unspecified),,16.4 µM (active)
